Laboratory results taken from ChEMBL document CHEMBL1961873, “Compounds: GSK PKIS; Assays: Nanosyn kinase panel” (2012).

Legend:
[1] = target: Serine/threonine-protein kinase PAK 6 (Homo sapiens) (UniProt Q9NQU5); conditions: at 1 µM;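 also: values are mean percent inhibition of PAK6 kinase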
[2] = test system: Tyrosine-protein kinase ABL1 (Homo sapiens), P00519 [E255K]; conditions: at 0.1 µM
[3] = test system: Tyrosine-protein kinase ABL1 (Homo sapiens), P00519 [E255K]; conditions: at 1 µM
[4] = test system: Tyrosine-protein kinase ABL1 (Homo sapiens), P00519 [H396P]; conditions: at 0.1 µM
[5] = test system: Tyrosine-protein kinase ABL1 (Homo sapiens), P00519 [H396P]; conditions: at 1 µM
[6] = test system: Tyrosine-protein kinase ABL1 (Homo sapiens), P00519 [M351T]; conditions: at 0.1 µM
[7] = test system: Tyrosine-protein kinase ABL1 (Homo sapiens), P00519 [M351T]; conditions: at 1 µM
[8] = test system: Tyrosine-protein kinase ABL1 (Homo sapiens), P00519 [Q252H]; conditions: at 0.1 µM
[9] = test system: Tyrosine-protein kinase ABL1 (Homo sapiens), P00519 [Q252H]; conditions: at 1 µM
[10] = test system: Tyrosine-protein kinase ABL1 (Homo sapiens), P00519 [T315I]; conditions: at 0.1 µM
[11] = test system: Tyrosine-protein kinase ABL1 (Homo sapiens), P00519 [T315I]; conditions: at 1 µM
[12] = test system: Tyrosine-protein kinase ABL1 (Homo sapiens), P00519 [Y253F]; conditions: at 0.1 µM
[13] = test system: Tyrosine-protein kinase ABL1 (Homo sapiens), P00519 [Y253F]; conditions: at 1 µM
[14] = target: Tyrosine-protein kinase ABL1 (Homo sapiens) (UniProt P00519); conditions: at 0.1 µM
[15] = target: Tyrosine-protein kinase ABL1 (Homo sapiens) (UniProt P00519); conditions: at 1 µM
[16] = target: ALK tyrosine kinase receptor (Homo sapiens) (UniProt Q9UM73); conditions: at 0.1 µM
Sequence of ALK tyrosine kinase receptor (Homo sapiens) (Q9UM73 19-1620 limits assumed): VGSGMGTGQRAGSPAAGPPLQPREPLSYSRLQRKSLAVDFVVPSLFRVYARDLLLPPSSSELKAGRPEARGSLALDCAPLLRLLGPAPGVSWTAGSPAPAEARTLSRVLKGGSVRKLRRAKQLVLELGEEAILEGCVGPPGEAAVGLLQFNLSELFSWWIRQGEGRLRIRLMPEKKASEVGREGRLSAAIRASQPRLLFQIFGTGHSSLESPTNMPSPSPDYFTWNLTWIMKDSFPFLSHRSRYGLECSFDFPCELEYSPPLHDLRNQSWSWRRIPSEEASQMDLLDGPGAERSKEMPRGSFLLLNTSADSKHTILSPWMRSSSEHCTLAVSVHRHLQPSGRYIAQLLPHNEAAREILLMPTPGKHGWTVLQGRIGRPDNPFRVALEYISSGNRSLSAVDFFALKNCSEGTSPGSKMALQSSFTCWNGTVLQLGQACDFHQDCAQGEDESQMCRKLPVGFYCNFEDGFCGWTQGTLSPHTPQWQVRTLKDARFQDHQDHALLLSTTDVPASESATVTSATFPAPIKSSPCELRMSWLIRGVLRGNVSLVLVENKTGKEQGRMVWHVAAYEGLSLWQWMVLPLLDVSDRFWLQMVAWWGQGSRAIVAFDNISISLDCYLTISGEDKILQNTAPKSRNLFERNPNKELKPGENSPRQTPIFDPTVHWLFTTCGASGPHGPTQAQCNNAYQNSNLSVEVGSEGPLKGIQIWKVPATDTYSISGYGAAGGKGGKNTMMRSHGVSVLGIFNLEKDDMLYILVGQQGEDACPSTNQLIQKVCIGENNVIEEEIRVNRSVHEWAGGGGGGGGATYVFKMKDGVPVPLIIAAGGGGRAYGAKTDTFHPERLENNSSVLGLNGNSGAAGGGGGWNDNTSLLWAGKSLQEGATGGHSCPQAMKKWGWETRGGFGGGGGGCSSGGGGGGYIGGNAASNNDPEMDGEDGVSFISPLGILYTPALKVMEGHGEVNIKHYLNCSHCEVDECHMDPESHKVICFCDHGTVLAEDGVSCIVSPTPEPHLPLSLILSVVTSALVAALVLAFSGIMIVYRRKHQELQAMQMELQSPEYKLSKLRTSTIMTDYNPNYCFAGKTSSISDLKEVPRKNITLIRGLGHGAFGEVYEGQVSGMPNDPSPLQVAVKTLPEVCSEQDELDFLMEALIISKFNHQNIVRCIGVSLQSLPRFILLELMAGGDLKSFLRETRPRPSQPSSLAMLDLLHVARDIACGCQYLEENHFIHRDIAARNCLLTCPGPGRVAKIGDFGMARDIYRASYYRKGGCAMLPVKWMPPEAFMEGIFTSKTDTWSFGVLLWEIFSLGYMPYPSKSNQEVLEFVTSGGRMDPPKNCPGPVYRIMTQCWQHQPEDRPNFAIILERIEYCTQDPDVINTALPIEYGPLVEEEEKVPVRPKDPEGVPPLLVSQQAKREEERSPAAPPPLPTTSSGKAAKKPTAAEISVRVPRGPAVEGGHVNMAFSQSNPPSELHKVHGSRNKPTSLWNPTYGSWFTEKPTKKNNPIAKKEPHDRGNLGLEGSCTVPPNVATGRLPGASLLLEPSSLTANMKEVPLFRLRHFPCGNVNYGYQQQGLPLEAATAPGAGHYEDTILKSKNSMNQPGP

[17] = target: ALK tyrosine kinase receptor (Homo sapiens) (UniProt Q9UM73); conditions: at 1 µM
[18] = target: Tyrosine-protein kinase ABL2 (Homo sapiens) (UniProt P42684); conditions: at 0.1 µM
Sequence of Tyrosine-protein kinase ABL2 (Homo sapiens) (P42684 whole entry): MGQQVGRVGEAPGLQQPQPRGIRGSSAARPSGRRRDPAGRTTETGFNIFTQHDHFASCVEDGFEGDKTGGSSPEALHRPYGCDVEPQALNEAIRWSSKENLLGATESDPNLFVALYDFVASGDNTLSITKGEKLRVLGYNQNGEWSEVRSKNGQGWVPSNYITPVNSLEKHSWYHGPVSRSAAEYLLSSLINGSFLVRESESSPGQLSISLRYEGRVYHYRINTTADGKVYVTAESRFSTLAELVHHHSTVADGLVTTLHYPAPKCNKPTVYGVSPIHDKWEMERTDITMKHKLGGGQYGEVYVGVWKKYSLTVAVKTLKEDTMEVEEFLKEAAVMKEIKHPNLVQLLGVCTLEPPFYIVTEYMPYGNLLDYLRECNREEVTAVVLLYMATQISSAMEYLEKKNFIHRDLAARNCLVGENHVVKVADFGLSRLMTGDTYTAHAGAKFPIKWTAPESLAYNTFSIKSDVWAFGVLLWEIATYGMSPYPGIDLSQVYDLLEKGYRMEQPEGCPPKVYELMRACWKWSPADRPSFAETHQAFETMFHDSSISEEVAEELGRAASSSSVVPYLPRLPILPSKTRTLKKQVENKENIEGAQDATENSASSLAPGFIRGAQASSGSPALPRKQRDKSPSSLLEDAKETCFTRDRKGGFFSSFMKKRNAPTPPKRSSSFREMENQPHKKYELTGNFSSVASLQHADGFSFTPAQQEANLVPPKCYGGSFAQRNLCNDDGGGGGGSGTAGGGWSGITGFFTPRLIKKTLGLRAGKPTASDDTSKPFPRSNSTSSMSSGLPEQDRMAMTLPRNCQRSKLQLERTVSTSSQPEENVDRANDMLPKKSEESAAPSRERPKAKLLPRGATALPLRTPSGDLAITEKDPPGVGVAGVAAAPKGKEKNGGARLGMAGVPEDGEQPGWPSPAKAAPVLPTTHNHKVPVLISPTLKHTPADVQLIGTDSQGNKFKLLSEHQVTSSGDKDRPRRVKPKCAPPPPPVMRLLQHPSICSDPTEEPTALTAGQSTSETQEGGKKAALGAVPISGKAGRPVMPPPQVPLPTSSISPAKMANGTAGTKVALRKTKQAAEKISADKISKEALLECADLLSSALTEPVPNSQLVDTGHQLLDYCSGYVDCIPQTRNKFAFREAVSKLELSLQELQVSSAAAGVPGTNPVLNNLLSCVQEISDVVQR

[19] = target: Tyrosine-protein kinase ABL2 (Homo sapiens) (UniProt P42684); conditions: at 1 µM
[20] = target: Tyrosine-protein kinase receptor UFO (Homo sapiens) (UniProt P30530); conditions: at 0.1 µM;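 also: values are mean percent inhibition of AXL from the GSK PKIS screen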
Sequence of Tyrosine-protein kinase receptor UFO (Homo sapiens) (P30530 whole entry): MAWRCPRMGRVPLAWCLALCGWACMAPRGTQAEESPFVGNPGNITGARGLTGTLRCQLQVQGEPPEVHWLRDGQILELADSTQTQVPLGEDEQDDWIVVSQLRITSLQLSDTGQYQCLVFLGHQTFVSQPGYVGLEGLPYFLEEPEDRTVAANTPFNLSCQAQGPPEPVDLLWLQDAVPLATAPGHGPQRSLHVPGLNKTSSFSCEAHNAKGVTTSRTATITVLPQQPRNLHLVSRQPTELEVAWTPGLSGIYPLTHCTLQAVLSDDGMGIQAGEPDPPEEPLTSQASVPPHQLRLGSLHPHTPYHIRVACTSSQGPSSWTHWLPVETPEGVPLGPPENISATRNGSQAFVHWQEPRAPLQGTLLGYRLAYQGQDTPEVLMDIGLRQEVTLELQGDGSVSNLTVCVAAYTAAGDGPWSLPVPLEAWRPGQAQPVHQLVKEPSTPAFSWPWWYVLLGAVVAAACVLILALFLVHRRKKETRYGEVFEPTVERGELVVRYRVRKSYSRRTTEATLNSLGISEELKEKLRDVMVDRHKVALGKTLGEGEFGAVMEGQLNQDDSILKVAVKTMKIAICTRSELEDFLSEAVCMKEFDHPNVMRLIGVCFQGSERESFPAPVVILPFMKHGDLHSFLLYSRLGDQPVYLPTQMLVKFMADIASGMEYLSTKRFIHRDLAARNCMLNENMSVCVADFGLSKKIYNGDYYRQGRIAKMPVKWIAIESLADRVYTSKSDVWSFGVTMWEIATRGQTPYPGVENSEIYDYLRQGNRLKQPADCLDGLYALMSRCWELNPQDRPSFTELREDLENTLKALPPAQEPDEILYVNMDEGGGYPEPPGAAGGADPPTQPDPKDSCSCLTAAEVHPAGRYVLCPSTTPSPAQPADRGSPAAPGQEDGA

Sequence of Serine/threonine-protein kinase PAK 6 (Homo sapiens) (Q9NQU5 whole entry, looked up): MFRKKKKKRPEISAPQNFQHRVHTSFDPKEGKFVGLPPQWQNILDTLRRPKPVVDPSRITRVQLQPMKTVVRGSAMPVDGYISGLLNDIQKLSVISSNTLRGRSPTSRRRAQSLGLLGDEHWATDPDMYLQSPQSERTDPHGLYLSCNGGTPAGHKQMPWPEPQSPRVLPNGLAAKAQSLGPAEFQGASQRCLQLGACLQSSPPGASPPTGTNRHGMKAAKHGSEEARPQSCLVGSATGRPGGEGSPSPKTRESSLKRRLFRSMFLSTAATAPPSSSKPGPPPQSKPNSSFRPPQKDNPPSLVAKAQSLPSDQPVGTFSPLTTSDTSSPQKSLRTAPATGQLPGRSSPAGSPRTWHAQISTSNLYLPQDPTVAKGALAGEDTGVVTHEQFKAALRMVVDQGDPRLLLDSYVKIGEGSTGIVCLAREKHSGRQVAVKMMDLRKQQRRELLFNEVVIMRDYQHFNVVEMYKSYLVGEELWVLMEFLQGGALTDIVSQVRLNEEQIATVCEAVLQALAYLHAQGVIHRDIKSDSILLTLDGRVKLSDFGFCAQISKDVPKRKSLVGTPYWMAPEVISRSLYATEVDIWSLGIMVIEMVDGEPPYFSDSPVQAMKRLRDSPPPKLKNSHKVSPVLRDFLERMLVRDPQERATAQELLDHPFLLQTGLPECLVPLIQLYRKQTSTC

Compound	inhibition [1] [%]	inhibition [2] [%]	inhibition [3] [%]	inhibition [4] [%]	inhibition [5] [%]	inhibition [6] [%]	inhibition [7] [%]	inhibition [8] [%]	inhibition [9] [%]	inhibition [10] [%]	inhibition [11] [%]	inhibition [12] [%]	inhibition [13] [%]	inhibition [14] [%]	inhibition [15] [%]	inhibition [16] [%]	inhibition [17] [%]	inhibition [18] [%]	inhibition [19] [%]	inhibition [20] [%]
CCCN1CCC(c2ccc(Nc3nc(Nc4cc(F)ccc4C(N)=O)c4cc[nH]c4n3)c(OC)c2)CC1	-7.38	4.38	6.84	4.63	8.82	1.91	7.76	3.87	9.15	3.58	19.1	3.53	8.34	1.86	8.95	97.5	86.6	2.8	5.54	17.1
NC(=O)c1sc(-n2cnc3ccc(C(F)(F)F)cc32)cc1OCc1ccccc1Br	-7.15	3.08	2.1	3.37	3.08	1.6	3.37	3.06	3.55	1.98	3.2	3.65	2.05	2.31	4.26	1.39	3.73	1.79	2.59	-8.18
COc1ccc(-c2oc3ncnc(N)c3c2-c2ccc(NC(=O)Nc3cc(C(F)(F)F)ccc3F)cc2)cc1	11	3.15	22.9	10.3	58.2	34.6	76.4	33.6	76.2	21.9	64.3	9.77	54.4	7.54	52.3	2.32	8.5	13.6	68.1	21.3
CCn1c(-c2nonc2N)nc2c(C#CC(C)(C)O)ncc(OC3CCNCC3)c21	76	-0.7	-0.01	2.05	2.1	-0.57	0.51	0.98	0.41	2.72	1.99	-0.54	0.66	4.72	3.17	1.83	4.92	2.02	3.67	-1.51
CN1CCC(n2cnc(-c3ccc(F)cc3)c2-c2ccnc(Nc3ccccc3)n2)CC1	-6.61	2.58	4.56	4.83	13.6	0.84	10.2	3.66	9.15	1.45	4.98	3.47	9.91	1.69	11	1.58	2.39	3.42	10.2	-2.82
Fc1ccc(-c2nn3ncccc3c2-c2ccnc(Nc3ccc4c(c3)OCCO4)n2)cc1	-1.03	10.2	40.9	25.5	69.9	38.6	81	31	75.2	14.1	53.4	29.3	72.2	11.8	62.6	4.64	7.86	10.4	56.1	-9.81
CCn1c(-c2nonc2N)nc2c(C#CC(C)(C)O)nc(OC[C@H](N)c3ccccc3)cc21	77.3	-1.28	-0.66	1.67	2.25	0.72	1.98	1.23	1.98	0.64	7.77	0.1	2.5	2.86	2.9	5.79	9.07	2.63	3.84	-1.29
COC(=O)Nc1nc2ccc(S(=O)(=O)c3ccc(NC(=O)Nc4cc(C(F)(F)F)ccc4F)cc3)cc2[nH]1	-4.19	1.6	-0.55	2.6	-0.47	0.84	3.17	2.16	4.69	2.49	1.15	0.34	1.69	3.92	9.87	2.66	3.54	5.17	6.34	-5.56
CCN1CCC(CC(=O)Nc2n[nH]c3nnc(-c4cccc(F)c4F)cc23)CC1	0.04	1.76	1.65	2.63	4.15	-0.03	3.11	2.12	3.13	2.02	3.8	3.03	2.59	4	4.16	2.51	0.86	3.37	3.96	0.47
c1cc(-c2cnn3nc(N4CCOCC4)ccc23)nc(NC2CC2)n1	6.8	2.12	3.25	3.02	5.18	3.02	4.81	2.61	6.62	2.17	2.55	3.63	6.41	3.71	13.7	2.05	9.86	3.73	9.11	-3.58
CCNC(=O)O[C@H]1CN[C@H](C#Cc2cc3ncnc(Nc4ccc(OCc5cccc(F)c5)c(Cl)c4)c3s2)C1	4.55	4.1	2.82	3.17	2.6	2.39	0.66	2.61	2.16	1.66	1.84	3.4	1.32	3.63	4.84	1.85	4.55	3.5	5.21	-3.44
N#Cc1c(NC(=O)CN2CCOCC2)sc2c1CCCC2	-4.27	3.47	4.25	2.48	5.61	1.25	4.91	1.82	4.61	2.58	5.24	5.91	7.6	6.98	7.71	3.56	8.62	5.84	5.84	-5.02
